Source: ChEMBL document CHEMBL3988442, “University of Dundee, Small-Polar-MMV Screening Library” (2021)
Among all 48,000 compounds or so, about 13,000 (27%) showed an effect of 50% or more. The list shows a part of the results.

Each molecule was assayed on Wolbachia pipientis (assay: Anti-Wolbachia Cell-Based Screen). Settings: 5 µM.
Assay type: functional
Parameters: scale not given: in the data most compounds retested in dose-response had high values

Row | Compound | Percent Effect [%]
1 | COCCN(Cc1coc(-c2ccc(OC)cc2)n1)C1CC1 | 2.104
2 | COCC(=O)N1CCN(c2cc(-n3cccc3)nc(C)n2)CC1 | -19
3 | CCNc1ncc(C(=O)NC2CCOCC2)cn1 | -0.8414
4 | O=C(O)C(F)(F)F.c1ccc(N2CCCC3(COCCN(c4nccs4)C3)C2)nc1 (stereo not given) | -9.014
5 | CCCN1CCC(NC(=O)Nc2ccc(OC)c(OC)c2)CC1 | 8.494
6 | Cc1c(Cl)cc(C(=O)N(CCO)Cc2nccn2C)cc1Cl | -0.9396
7 | CN(CCCNC(=O)c1ccccc1OCC(N)=O)CC(F)(F)F | 8.203
8 | CCOc1ccnc(NCc2nc(C)cc(=O)[nH]2)n1 | 1.629
9 | Cc1cc(C2CCCN(C(=O)COc3cccc(F)c3)C2)n[nH]1 (stereo not given) | -5.532
10 | N#Cc1cnn(-c2ccc(C(=O)N(C3CCCCC3)C3CC3)cc2)c1N | 50.38
11 | Cc1cccc(OCCNC(=O)C(C)S(=O)(=O)C2CCCC2)c1 (stereo not given) | -6.282
12 | CCC(=O)N1CC[C@@H]2[C@H](CC1)N(Cc1cccc(C)n1)CCS2(=O)=O.O=C(O)C(F)(F)F | -0.9694
13 | c1cc(-c2cnc(NC3CC3)nc2[C@H]2CCCO2)ccn1 | 171.5
14 | N[C@H]1CN(C(=O)c2ccccc2Oc2ccccc2)C[C@@H]1C1CC1 | -0.964
15 | Cc1cnn(-c2ccc(S(=O)(=O)N(C)CC(C)(CO)CO)cc2F)c1 | -2.822
16 | COC(=O)CNC(=O)C1(N(C)Cc2ccccc2)Cc2ccccc2C1 | -5.057
17 | Cc1cnc(N2CCC3(CC2)CCN(c2cncnc2)C3=O)nc1 | -8.08
18 | O=C(NC[C@H]1OC[C@@H](NCc2ccccn2)[C@@H]1O)N1CCOCC1 | -13.39
19 | CS(=O)(=O)N1C[C@@H]2CC[C@H](C1)N(Cc1ccsc1)C2 | -3.691
20 | Cc1nn(C)c2nc(N(Cc3nccs3)C3CC3)sc12 | 96.11

Row | Compound | Percent Effect [%]
21 | O=C(Cc1ccc2c(c1)CCO2)N1CCCC1c1noc(C2CC2)n1 (stereo not given) | 96.74
22 | Cc1cc(N2CCCCCC2)n2nc(C)c(C)c2n1 | -8.895
23 | COc1ccc2[nH]cc(CCNC(=O)C3CCCN(C(C)=O)C3)c2c1 (stereo not given) | 94.67
24 | Cc1ccc(S(=O)(=O)NC(C)C#N)cc1Br (stereo not given) | -6.675
25 | Cc1cnc(C(=O)N(C)Cc2nc(-c3ccccn3)no2)cn1 | -1.871
26 | O=C(CCOc1ccc(Br)cc1)N1CCN(c2cnccn2)CC1 | 108.9
27 | O=C(CCc1nc2cccnc2[nH]1)NCc1cccnc1 | 5.887
28 | CC(C)NC(=O)N1CCC2(CC1)[C@@H]1CN(C(=O)N(C)C)C[C@@H]1C(=O)N2C | -31.71
29 | Cc1c(Cl)cccc1NC(=O)CN(Cc1cccnc1)C(C)C | -4.468
30 | CSC1=Nc2c(cnn2-c2ccc(C)cc2)C2=NCCCN12 | 111.5
31 | N#Cc1nccnc1N1CCC(Cc2ccccc2)C1 (stereo not given) | -1.044
32 | O=C(NCC(O)COc1cccc(F)c1)C1(c2ccc(F)cc2)CC1 (stereo not given) | -1.107
33 | Cc1nn(C)c(C)c1C1CCCN1C(=O)CCCNc1ncccn1 (stereo not given) | 79.99
34 | CC/C=C(/C)C(=O)N1CSCC1C(=O)N(C)CCc1ccncc1 (stereo not given) | -7.241
35 | CCCN(CC)C(=O)c1nc2c(n1C)CCN(Cc1ccccc1)C2 | -8.908
36 | Cc1ccc2c(c1)c(CNC(C)Cn1nc(C)cc1C)nn2C (stereo not given) | 8.057
37 | COc1ccc2c(ccn2CC(=O)N2CCCC2c2cnn(C)c2)c1 (stereo not given) | 0.9225
38 | O=C(O)C(F)(F)F.O=C(O)C(F)(F)F.c1coc(CN2CCCn3c(CN4CCOCC4)nnc3C2)c1 | 102
39 | CCS(=O)(=O)N1CCc2ccc(NC(=O)Nc3cccc(SC)c3)cc21 | 9.677
40 | O=C(COC[C@H]1CC[C@H]2[C@H](CCN2c2ncccn2)O1)N1CCCC1.O=C(O)C(F)(F)F | -10.98

Row | Compound | Percent Effect [%]
41 | Cc1ccc(NS(=O)(=O)c2cnn(-c3ccccc3)c2)c(C(=O)O)c1 | 131.3
42 | Cc1nc(N(C)C)nc(NCCc2ccccn2)c1C | 85.61
43 | CS(=O)(=O)CCCNC(=O)Nc1sc2ccccc2c1Cl | -10.11
44 | Cc1nc(CNC(=O)CC2C(=O)NCCN2CCC(C)C)n[nH]1 (stereo not given) | 13.35
45 | COCCNC(=O)C1CCCN1S(=O)(=O)c1sc(=O)[nH]c1C (stereo not given) | -10.99
46 | CC(C)N(CC(N)=O)CC(=O)N(C1=CCCCC1)C1CC1 | -0.3485
47 | COc1cccc2c1N(CC(=O)Nc1ccc(Br)cn1)CCC2 | -18.77
48 | Cc1ccc(S(=O)(=O)Cc2noc([C@@H]3C[C@@H](O)CN3)n2)cc1 | 5.528
49 | O=C(c1cnc2[nH]c(=O)[nH]c(=O)c2c1)N1CCCC1C1CCCC1 (stereo not given) | -0.6345
50 | COc1ccc(CNC(=O)N2CCC(Cc3cnn(C)c3)C2)cc1C (stereo not given) | -1.04
51 | Cc1cc(C)c(C#N)c(NCCSc2nncn2C)n1 | 98.82
52 | Cc1cc(C)c(CNC(=O)N2CCC(N3CCNC3=O)CC2)c(=O)[nH]1 | -7.993
53 | CCCc1nnc(N2CCN(c3ccccc3F)CC2)o1 | 104.4
54 | COCc1nc(NCC2CCS(=O)(=O)C2)c2cnn(C)c2n1 (stereo not given) | 14.43
55 | CCC1COCCN1C(=O)NCc1cccc(-c2cnn(C)c2)c1 (stereo not given) | -16.85
56 | CC(=O)N1CCCC(c2nccnc2-c2ccc(CO)cc2)C1 (stereo not given) | 179.5
57 | Cc1nc(C(=O)N2C[C@@H]3COC[C@]3(COCc3cccnc3)C2)cs1 | -15.42
58 | CC(C)(NCc1ccc(C#N)cc1)c1ccc2c(c1)OCO2 | 0.339
59 | CCN1CCN(C(=O)C2CCOC2)c2ccccc21 (stereo not given) | 120.4
60 | CC(NC(=O)Nc1ccccc1CN1CCOCC1)c1nccs1 (stereo not given) | 15.83
